In the supplement of paper PMC5940239:

Legend:
[1] = tested on: Madurella mycetomatis MM55; settings: 7 days
[2] = tested on: Madurella mycetomatis MM55; assay: IC90; higher = less potent; settings: 7 days
[3] = tested on: Madurella mycetomatis MM55; assay: percent growth relative to solvent control; higher = less inhibition, active = 20 or less; settings: 100 µM; 7 days

Row | SMILES | IC50 [1] | IC90 [2] | percent growth [3]
1 | CCCc1ccc(S(=O)(=O)Nc2ccc(CN3CCN(CC4CC4)CC3)cc2)cc1 | 63.1 µM | 91.8 µM | -0.983% (active)
2 | COc1ccc(-c2nnc3ccc(-c4cccc(C(C)C)c4)cn23)cc1OC | 40.6 µM | 86.2 µM | 2.59% (active)
3 | CCOc1ccc(-c2nc(CNCCc3ccc(F)cc3)cs2)cc1 | 10.4 µM | 19.6 µM | 3.57% (active)
4 | Cc1ccccc1CN1CCC(O)(c2ccc(Cl)c(C(F)(F)F)c2)CC1 | 35.5 µM | 56.3 µM | 1.71% (active)
5 | Nc1nccc2ccc(-c3ccc4nccn4c3)cc12 | 53.9 µM | 89.2 µM | -2.88% (active)
6 | c1ccc(Oc2ccc(-c3cc(N4CCOCC4)[nH]n3)cc2)cc1 | 56.9 µM | 95.2 µM | 5.11% (active)
7 | CC(C)=CCC/C(C)=C\CNCCNC1C2CC3CC(C2)CC1C3 (stereo not drawn) | 10.2 µM | 19.8 µM | 2.78% (active)
8 | COc1cccc(-n2nnnc2S(C)(=O)=O)c1 | 59.9 µM | 92.6 µM | 1.2% (active)
9 | O=C(c1ccc(F)cc1)N(CCNc1ccccc1)c1ccccc1 | 66.8 µM | 100 µM | 6.35% (active)
10 | Cc1ccc2nc(C)c(-c3ccn(Cc4ccccc4)n3)n2c1 | 39.8 µM | 90.8 µM | 2.95% (active)
11 | COc1ccccc1OCCCCn1c(C2CC2)nc2ccccc21 | 52.1 µM | 92.7 µM | 2.84% (active)
12 | CC(=O)Nc1ccc(-c2noc(CC3CCCN(Cc4cccc(F)c4C)C3)n2)cc1 (stereo not drawn) | 66.2 µM | 94.5 µM | 1.89% (active)
13 | O=C(NC1CC1)c1ccc(N2CCOc3ccc(Cl)cc32)s1 | 34.5 µM | 51.8 µM | -2.78% (active)
14 | c1ccc(Oc2ccc(-c3cc(C4CCOCC4)[nH]n3)cc2)cc1 | 35.6 µM | 57 µM | 4.02% (active)
15 | COc1cncc(-c2cncc(N3CCN(c4ccncc4)CC3)n2)c1 | 28.2 µM | 52.1 µM | -0.286% (active)
16 | O=C(Nc1ccccc1)c1ccc(-c2cc3ccncc3cc2OC2CCNCC2)s1 | 54.3 µM | 87.4 µM | -5% (active)
17 | OCc1ccc(-c2cncc(Nc3cccc(Cl)c3)c2)cc1 | 63.6 µM | 98.2 µM | 7.76% (active)
18 | Nc1nc2ccc(-c3cncc(Oc4ccc(F)cc4)c3)cc2[nH]1 | 40.7 µM | 85.8 µM | -2.72% (active)

Row | SMILES | IC50 [1] | IC90 [2] | percent growth [3]
19 | c1csc(-c2cnc3sc(NCC4CCOCC4)nn23)c1 | 62.6 µM | 95.5 µM | 4.52% (active)
20 | N=C(N)Nc1ccc(-c2ccc(-c3ccc(N=C(N)N)c(Cl)c3)o2)cc1Cl | 61.6 µM | 88.5 µM | -8.11% (active)
21 | O=C(Nc1cccc(Cl)c1)c1cnc(N2CCN(c3ccncc3)CC2)c(Cl)c1 | 9.3 µM | 19.6 µM | 6.08% (active)
22 | COc1cc(CN2CCC3(C=Cc4ccccc43)CC2)cc2c1OCO2 | 28 µM | 91.5 µM | 4.12% (active)
23 | Brc1cncc(-c2cc(NCCCn3ccnc3)nc(-c3ccccc3)n2)c1 | 55 µM | 90.8 µM | -0.251% (active)
24 | Cc1ccc2[nH]c(C3CCCNC3)c(-c3ccncc3)c2c1 (stereo not drawn) | 52.1 µM | 89.4 µM | 0.356% (active)
25 | Cc1cc(NCCc2ccccc2)nc(NC(=N)Nc2ccc(Cl)cc2)n1 | 10.4 µM | 18.8 µM | -1.87% (active)
26 | O=C(c1ccco1)N(CCCn1ccnc1)c1nc2c(Cl)cccc2s1 | 59.1 µM | 94 µM | 3.24% (active)
27 | Clc1ccc(Cl)c(CO[C@H]2CCCC[C@@H]2n2ccnc2)c1 | 14.2 µM | 67.5 µM | 1.03% (active)
28 | CC(c1cc(Cl)cc(Cl)c1)N(C)c1ncc2c(N)nc(N)nc2n1 (stereo not drawn) | 46.5 µM | 90.7 µM | 5.31% (active)
29 | CN1CCN(c2cc(-c3ccc(F)cc3)nc(-c3ccncc3)n2)CC1 | 37.1 µM | 91.2 µM | 2.98% (active)
30 | O=C(c1ccc(NCCO)cc1)C1C[C@H]1c1ccc(Cl)cc1 (stereo partly drawn) | 12.2 µM | 38 µM | 4.06% (active)
31 | Cc1nc(-c2ccccn2)nc(N(C)CCc2ccccc2)c1Cl | 9.25 µM | 17.8 µM | 2.82% (active)
32 | COc1ccc(-c2onc(C(F)(F)F)c2-c2ccc(Cl)cc2)c(O)c1 | 8.8 µM | 16.8 µM | 3.39% (active)
33 | FC(F)(F)c1cc(NCCc2ccccc2)nc(-c2ccccn2)n1 | 55.5 µM | 91.1 µM | -0.699% (active)
34 | CCCn1c(NC(=O)c2ccc3ccccc3n2)nc2ccccc21 | 3.7 µM | 9.85 µM | -3.5% (active)
35 | O=C1N(Cc2cc3ccccc3s2)CC2CN(Cc3ccccc3)CCN12 (stereo not drawn) | 57.6 µM | 91.8 µM | 0.636% (active)
36 | CC(C)(C)c1ccc(N[C@@H]2CCCC[C@H]2NC(=O)c2ccco2)cc1 | 53 µM | 89.7 µM | -1.4% (active)
